Sampled rows, rich in hits. Any-hit rate of the full collection: about 4.6%.
D1 PAM: enhances dopamine response at the human D1 receptor; P21728; HEK293 TREx D1 cells, calcium flux, dopamine EC20 potentiation; potentiation, % at 10 µM; actives 0.036% (n = 360,000); AID 504651; in the data active means potentiation above about 30%
Epigenetic reg: derepresses silenced GFP reporter in murine cells | Potency, µM (series often up to 53.9 µM), most hits filed as activators | actives 0.2% (n = 280,000) | murine LDR cells, GFP reporter derepression, 30 h; active means well fitted activation curve with a large enough effect; inconclusive means small, poorly fitted or top-dose-only effect; further: nearly all actives have a fitted effect of over 60% in size
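GFP-positive cell count by laser-scanning cytometry (objects 20–120 um) after 30 h, 37 C compound exposure of murine LDR cells; reporter is CMV-GFP integrated at a silenced locus, inducible by HDAC or DNMT inhibitors.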
D1 agonist: human D1 receptor agonism | P21728 | HEK293 T-REx D1 cells, calcium flux, agonist mode | activation, % at 2 µM | actives 1% (n = 360,000) | AID 504660
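Inducible HEK293 T-REx D1 cells, force-coupled to calcium signalling, were plated at 4000 cells/well with tetracycline and held overnight at 30 C. After no-wash calcium dye loading, compound-evoked calcium rise over 180 s flagged agonists.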
TRHR agonist: activates the human TRH receptor; P34981; TRHR cells, calcium flux fluo-8, FDSS agonist mode; activation, % at 2 µM; actives 0.18% (n = 360,000)
Target sequence (P34981 whole entry, looked up): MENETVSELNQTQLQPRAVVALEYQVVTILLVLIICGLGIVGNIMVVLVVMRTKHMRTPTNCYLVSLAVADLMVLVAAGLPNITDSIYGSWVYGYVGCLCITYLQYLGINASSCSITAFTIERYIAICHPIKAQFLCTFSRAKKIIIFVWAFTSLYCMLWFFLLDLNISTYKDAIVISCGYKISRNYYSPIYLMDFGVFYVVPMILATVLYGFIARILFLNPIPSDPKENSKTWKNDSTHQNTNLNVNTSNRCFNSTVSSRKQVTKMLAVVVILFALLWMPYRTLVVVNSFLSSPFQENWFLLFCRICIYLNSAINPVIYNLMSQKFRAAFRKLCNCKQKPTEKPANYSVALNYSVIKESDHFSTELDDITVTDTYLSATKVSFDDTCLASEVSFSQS
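In this calcium-flux screen, cells bearing human TRHR are dye-loaded with fluo-8, baselined for 10 cycles, then exposed to library compounds; positive kinetic calcium responses during the agonist phase mark hits, with TRH as control.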
D1 antagonist: human D1 dopamine receptor antagonism; actives 3.2% (n = 360,000); P21728; activity change, negative = inhibition, % at 10 µM; HEK293 TREx D1 cells, calcium flux, dopamine EC80; stronger effect = lower value; AID 504652; in the data active means activity change below about -30%
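Allosteric or orthosteric antagonism assessed as attenuation of the calcium response to EC80 dopamine, added 180 s after compound, in induced HEK293 Trex D1 cells loaded with no-wash calcium dye.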
TRHR enhancer: allosteric enhancers of human TRH receptor; AID 493056; enhancement, % at 2 µM; TRHR cells, fluo-8 calcium fluorescence, EC20 TRH enhancement; actives 0.66% (n = 360,000); P34981; in the data active means enhancement above about 30%
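Enhancer read-out: after compound pinning and an initial kinetic agonist-mode read, an EC20 of TRH (10 nM final) was injected and fluo-8 calcium signal (Ex 480/Em 530) followed at 1 s/cycle for 100 cycles in TRHR-expressing cells.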
Of the large screens only hits and unclear results are named; the others gave an inactive call; ! = repeats disagree. Unless noted, no stated cut-off is given here; in the data, active means activation above about 30%; inactive means the rest.

COc1cccc(NC(=O)C(=O)NCCc2csc(-c3ccc(C(F)(F)F)cc3)n2)c1	none
Cc1ccccc1COC(=O)CCCC1=NS(=O)(=O)c2ccccc2N1	D1 agonist 30.6 (no result: Epigenetic reg)
O=C(NCCN1CCN(c2ccccc2)CC1)Nc1cccc(Br)c1	D1 agonist 50, D1 antagonist -45!
COc1ccc(C(=O)Oc2c(CN3CCOCC3)cc(Cl)c3cccnc23)cc1	Epigenetic reg 7.08µM
COc1ccc2[nH]cc(CCNC(=O)Nc3ccccc3)c2c1	D1 antagonist -34!
Cc1cc(C)c(NC(=O)c2c(C)oc3c2C2=NCCN2C=N3)c(C)c1	none
Cc1cccc(-c2nc3c(C#N)c[nH]n3c2NC2CCCCC2)c1	none
C=CCc1ccccc1OCC(O)CN1CCN(c2ccccc2)CC1 (centres undefined)	D1 antagonist -39.3
O=C(CSc1cccc2cccnc12)N/N=C/c1cccc(O)c1	none
CN(C)c1ccc(CNC(=O)c2cc3cc(S(=O)(=O)N4CCCCC4)ccc3n2C)cc1	none
COCCCNc1nc(NCc2ccccc2OC)c2cnn(C)c2n1	none
COC(=O)C1=C(C)NC(C)=C(C(=O)OCCCN2CCC(c3ccccc3)(c3ccccc3)CC2)[C@H]1c1cccc([N+](=O)[O-])c1	none (no result: D1 PAM, D1 agonist, TRHR agonist, D1 antagonist, TRHR enhancer)
O=[N+]([O-])c1ccc(-c2nc(-c3cccs3)c(-c3cccs3)[nH]2)cc1	D1 agonist 37.8
CCOC(=O)c1cc(-c2ccccc2)sc1NC(=O)C(C)(C)C	none
COCCN(Cc1cc2cc3c(cc2nc1Cl)OCO3)C(=O)c1ccc(C)cc1	D1 agonist 66
CCc1ccc(Nc2cc(=O)n(C3CCCCC3)c(=O)[nH]2)cc1	D1 agonist 34.3, D1 antagonist -35.3
CCOC(=O)c1sc(NC(=O)Nc2ccc(Cl)cc2)cc1C	D1 antagonist -57.9
Cc1ccc(C[C@H](C(=O)O)N2C(=O)c3ccc(C(=O)O)cc3C2=O)cc1	none (no result: Epigenetic reg)
COc1cccc(-c2nc3c(C#N)c[nH]n3c2NC2CCCCC2)c1	D1 antagonist -37.4
O=C1S/C(=C/c2ccc(N3CCOCC3)o2)C(=O)N1Cc1ccc(F)cc1	Epigenetic reg 14µM, D1 agonist 83, TRHR agonist 35
CCN1CCN(c2ccc(NC(=O)c3ccc(Br)o3)cc2)CC1	TRHR enhancer 32.8 (no result: Epigenetic reg)
COc1ccc(C(=O)CSc2nnc(-c3cc(C)on3)o2)cc1	none
Cc1ccc(C)c(NC(=O)CSc2nc3ccccc3nc2N2CCOCC2)c1	D1 antagonist -46!
NC(=O)c1ccc(N2CCN(c3ccccc3O)CC2)c([N+](=O)[O-])c1	D1 antagonist -56.2
CC(C)OCCCNC(=O)c1ccc2c(c1)NC(=O)c1ccccc1S2	none
CC1CCCCC1N(C)C1CCN(C(=O)CNC(=O)/C=C/c2cccc(Cl)c2)CC1 (centres undefined)	D1 antagonist -31 (no result: Epigenetic reg)
COc1cc(OC)c(-c2nc3c[n+](CC(=O)c4ccccc4)ccc3n2C)cc1OC	none
Cc1ccc(C(CNS(=O)(=O)c2ccc(Cl)cc2)N2CCN(C)CC2)cc1 (centres undefined)	D1 agonist 42.5, D1 antagonist -34.4 (no result: Epigenetic reg)
Cc1nn(-c2cccc(C(F)(F)F)c2)c(=O)c2ccccc12	none (no result: Epigenetic reg)
CCCCC/C=C\C\C=C/C=C/C=C/[C@@H](SCC(N)C(=O)O)[C@@H](O)CCCC(=O)O (some centres undefined)	none (no result: D1 PAM, D1 agonist, TRHR agonist, D1 antagonist, TRHR enhancer)
CCCC(=O)c1ccc(N2CCN(C(=O)c3cccs3)CC2)c(F)c1	none (no result: Epigenetic reg)
COCCCN(C(=S)Nc1cc(Cl)cc(Cl)c1)C(C)c1ccncc1 (centres undefined)	D1 antagonist -53
CN1CCN(NC(=O)c2ccc(Cl)c(S(=O)(=O)Nc3ccc(Cl)cc3)c2)CC1	D1 antagonist -38
Cc1ccc(-n2c(SCc3ccccc3C)nc3[nH]ncc3c2=O)cc1C	D1 antagonist -78
O=C(NC1CCCC1)C1CCCN1S(=O)(=O)c1cccc2cccnc12 (centres undefined)	D1 antagonist -34
CN(Cc1ccccc1)C(=O)CSc1nnc(-c2cccc(Cl)c2)o1	D1 agonist 56, D1 antagonist -54
Cc1csc(SCc2nnc(-c3ccccc3Br)o2)n1	none
O=C1S/C(=C\c2ccc(N3CCOCC3)o2)C(=O)N1Cc1ccc(F)cc1	Epigenetic reg 3.5µM, D1 agonist 42
CC1CN(C(=O)CCN2C(=O)c3ccccc3C2=O)CC(C)O1 (centres undefined)	D1 antagonist -31.7
COc1ccc(C2C=C(c3cccs3)Nc3nc(CCCO)nn32)cc1 (centres undefined)	D1 agonist 64, TRHR agonist 99
COc1cc([N+](=O)[O-])c2ncccc2c1	none (no result: Epigenetic reg)
CCN(c1ccccc1)S(=O)(=O)c1nnc(NC(=O)COc2cccc(C)c2)s1	Epigenetic reg 8.9µM
N#C/C(=C\c1cc(Cl)c(OCc2ccc(Cl)cc2)c(Cl)c1)C(N)=O	D1 antagonist -43.4
COc1ccccc1-c1nc(-c2ccc(C)nc2OC)no1	D1 antagonist -31.9
Cc1cccc(NC(=O)c2oc3ccc(S(=O)(=O)N4CCC5(CC4)OCCO5)cc3c2C)c1C	none
Cc1cccc(NC(=O)CSc2nc(C)cc(C)c2C(=O)Nc2ccc(Cl)cc2)c1	none
CN(C)C(=O)CSc1ccc(S(=O)(=O)N2CCCC2)cn1	none (no result: Epigenetic reg)
Cc1nc2ccc(S(=O)(=O)Nc3ccc(-c4nc5cccnc5s4)cc3)cc2s1	D1 antagonist -54
O=C1NC2=C(C(=O)CCC2)C(c2ccccc2Cl)N1 (centres undefined)	none (no result: Epigenetic reg)
COc1cccc(-c2cn3c(n2)sc2cc(C(=O)NCc4ccccc4F)ccc23)c1	none
CS(=O)(=O)c1ccc(C(=O)Nc2ccc(N3CCOCC3)cc2)c(Cl)c1	none
Cc1nc(N2CCOCC2)c2nc(-c3ccccc3)n(CCCN3CCCCC3C)c2n1 (centres undefined)	none (no result: D1 PAM, D1 agonist, TRHR agonist, D1 antagonist, TRHR enhancer)
COc1ccc(/C=C2\SC(=S)N(CCC(=O)Nc3ccc(O)cc3)C2=O)cc1	none (no result: Epigenetic reg)
CCOc1ccc(S(=O)(=O)Nc2ccc(C(=O)N3CCCC3)cc2)cc1	none (no result: Epigenetic reg)
CCOC(=O)c1ccc(S(=O)(=O)NCCN(CC)CC)cc1	none
CCn1ncc([N+](=O)[O-])c1C(=O)Nc1c(C)nn(Cc2ccc(F)cc2)c1C	D1 antagonist -40
O=C(NCCS(=O)(=O)N1CCCCCC1)c1ccc(F)cc1	TRHR enhancer 30.5 (no result: Epigenetic reg)
CN(C)C(CNc1ncnc2sc3c(c12)CCCCC3)c1ccco1 (centres undefined)	none
O=C(NCc1nc(-c2ccc(C(F)(F)F)cc2)no1)c1cccs1	D1 antagonist -34
CCCn1c2ccccc2c2cnn(CC(=O)Nc3ccccc3OC)c(=O)c21	none
CC(=O)N1CCC(N(C(=O)Nc2ccc(C)c(F)c2)C(C)C)CC1	D1 antagonist -48.0
CCOc1ccc(-n2nc(CO)c(C(=O)NCc3cccc(OC)c3)n2)cc1	none

Screening results from PubChem.
